Measurements published in PubChem BioAssay (NCATS).
For part of these data: Entries with a potency or affinity are not part of this list. Active and inactive are the calls of the source. No rule for the calls is given here.

What was measured:
[1] = Ebola virus entry assay, green fluorescence channel
[2] = Ebola virus entry assay, blue channel fluorescence
[3] = Ebola virus entry assay, ratio channel
[4] = Ebola virus entry assay, green channel fluorescence
[5] = Ebola virus entry assay, reporter ratio channel; Channel type: primary
[6] = Ebola virus entry assay, blue channel (ratio component)

Measured: efficacy
For efficacy in this document: 0% is about no effect.

CSc1ccc(C(=O)c2[nH]c(=O)[nH]c2C)cc1
inactive: [1] 19.8% | [2] | [3] | [4] | [5] | [6]

CCCc1ncc(C(=O)O)s1
inactive: [1] -25.8% | [2] | [3] | [4] | [5] | [6]

COc1ccnc2c1CCCCC2S(=O)c1nc2ccccc2[nH]1 (stereo not given)
inactive: [1] -22.9% | [2] | [3] | [4] | [5] | [6]

CN(C)CCC(c1ccccc1)c1ccccn1 (stereo not given)
inactive: [1] 12.6% | [2] | [3] | [4] | [5] | [6]

CCOc1ccc(NC(C)=O)cc1
inactive: [1] -22.6% | [2] | [3] | [4] | [5] | [6]

Cc1ccc(C(C)OC(=O)C2(C)CCC(C(=O)O)C2(C)C)cc1 (stereo not given)
inactive: [1] 24.8% | [2] | [3] | [4] | [5] | [6]

N[C@H]1CN(c2c(F)cc3c(=O)c(C(=O)O)cn(C4C[C@@H]4F)c3c2Cl)CC12CC2 (stereo not given in full)
inactive: [1] -25.5% | [2] | [3] | [4] | [5] | [6]

Nc1c(CC(=O)O)cccc1C(=O)c1ccc(Br)cc1
inactive: [1] 18.5% | [2] | [3] | [4] | [5] | [6]

CCCc1cc(C(N)=S)ccn1
inactive: [1] -10.8% | [2] | [3] | [4] | [5] | [6]

O=C1OC(OC(=O)c2cccnc2Nc2cccc(C(F)(F)F)c2)c2ccccc21 (stereo not given)
inactive: [1] -25.3% | [2] | [3] | [4] | [5] | [6]

CCOC(=O)C(=O)CCc1ccccc1
inactive: [1] -17.5% | [2] | [3] | [4] | [5] | [6]

O=C(CCN1CCN(CCO)CC1)N1c2ccccc2Sc2ccc(C(F)(F)F)cc21
inactive: [1] 14.8% | [2] | [3] | [4] | [5] | [6]

Cc1c(N(C)C)c(=O)n(-c2ccccc2)n1C
inactive: [1] 14.3% | [2] | [3] | [4] | [5] | [6]

COc1ccc2[nH]c(S(=O)Cc3ncc(C)c(OC)c3C)nc2n1 (stereo not given)
inactive: [1] 29.9% | [2] | [3] | [4] | [5] | [6]

COC(=O)c1cc(S(N)(=O)=O)ccc1OC
inactive: [1] -31.2% | [2] | [3] | [4] | [5] | [6]

CN(C)C(=O)Nc1ccc(Cl)c(Cl)c1
inactive: [1] 15.7% | [2] | [3] | [4] | [5] | [6]

O=S(=O)(O)NC1CCCCC1
inactive: [1] 14.2% | [2] | [3] | [4] | [5] | [6]

COCCc1ccc(OCC(O)CNC(C)C)cc1 (stereo not given)
inactive: [1] -31.6% | [2] | [3] | [4] | [5] | [6]

NC(=O)CCCCC1CCSS1 (stereo not given)
inactive: [1] 19.1% | [2] | [3] | [4] | [5] | [6]

O=C(O)CN(CCOCCOCCN(CC(=O)O)CC(=O)O)CC(=O)O
inactive: [1] 19.2% | [2] | [3] | [4] | [5] | [6]

NS(=O)(=O)c1cc2c(cc1Cl)NC(CSCc1ccccc1)=NS2(=O)=O
inactive: [1] 11.6% | [2] | [3] | [4] | [5] | [6]

O=C(NCCc1c[nH]c2ccccc12)c1cccnc1
inactive: [1] 15.6% | [2] | [3] | [4] | [5] | [6]

CC(=O)[C@@]1(O)CC[C@H]2[C@@H]3CCC4=CC(=O)CC[C@]4(C)[C@H]3CC[C@@]21C
inactive: [1] -9% | [2] | [3] | [4] | [5] | [6]

Cc1ccc(=O)n(-c2ccccc2)c1
inactive: [1] -13.1% | [2] | [3] | [4] | [5] | [6]

CC(=O)Nc1cccc(O)c1
inactive: [1] 28% | [2] | [3] | [4] | [5] | [6]

CCOC(=O)C(C)(C)Oc1ccc(Cl)cc1
inactive: [1] 22.6% | [2] | [3] | [4] | [5] | [6]

Cc1cc(O)c(C)c(C)c1O
inactive: [1] -20.2% | [2] | [3] | [4] | [5] | [6]

CC(C)C(=O)OCc1cccc(OC(=O)[C@@H]2N3C(=O)[C@@H](NC(=O)Cc4ccccc4)[C@H]3SC2(C)C)c1
inactive: [1] -28.9% | [2] | [3] | [4] | [5] | [6]

CCCN(CCC)C(=O)C(CCC(=O)O)NC(=O)c1ccccc1 (stereo not given)
inactive: [1] 17.5% | [2] | [3] | [4] | [5] | [6]

OCC(CO)N[C@H]1C[C@](O)(CO)[C@@H](O)[C@H](O)[C@H]1O
inactive: [1] -14.7% | [2] | [3] | [4] | [5] | [6]

Cc1ccc(S(=O)(=O)NC(=O)NC2CCCC2)cc1
inactive: [1] -11.6% | [2] | [3] | [4] | [5] | [6]

CC1(C)CO[C@@H](CC(=O)O)CN1
inactive: [1] -12.4% | [2] | [3] | [4] | [5] | [6]

CN1CCN(c2c(F)cc3c(=O)c(C(=O)O)cn(CCF)c3c2F)CC1
inactive: [1] -28.9% | [2] | [3] | [4] | [5] | [6]

CC(=O)Nc1ccc(OCCOCCOc2ccc(NC(C)=O)cc2)cc1
inactive: [1] 20.2% | [2] | [3] | [4] | [5] | [6]

CNC(=O)c1c(I)c(NC(=O)CCCCC(=O)Nc2c(I)c(C(=O)O)c(I)c(C(=O)NC)c2I)c(I)c(C(=O)O)c1I
inactive: [1] -24% | [2] | [3] | [4] | [5] | [6]

C[N+](C)(C)CCCCCCCCCC[N+](C)(C)C
inactive: [1] -18% | [2] | [3] | [4] | [5] | [6]

O=C(CCNNC(=O)c1ccncc1)NCc1ccccc1
inactive: [1] -17% | [2] | [3] | [4] | [5] | [6]

O=C(O)c1cccnc1Nc1cccc(C(F)(F)F)c1
inactive: [1] -25.4% | [2] | [3] | [4] | [5] | [6]

Cl/C(=C\n1cncn1)c1ccc(Cl)cc1Cl
inactive: [1] -16.7% | [2] | [3] | [4] | [5] | [6]

C#CCN(C)Cc1ccccc1
inactive: [1] -14.7% | [2] | [3] | [4] | [5] | [6]

FC(F)(F)C(Cl)Br (stereo not given)
inactive: [1] 31.6% | [2] | [3] | [4] | [5] | [6]

CNC(=O)CN(CCN(CCN(CC(=O)[O-])CC(=O)NC)CC(=O)[O-])CC(=O)[O-].O.[Gd+3]
inactive: [1] -24.9% | [2] | [3] | [4] | [5] | [6]

O=C(NCCCN1CCOCC1)c1ccc(Cl)cc1
inactive: [1] -12.2% | [2] | [3] | [4] | [5] | [6]

CCCSS/C(CCO)=C(\C)N(C=O)Cc1cnc(C)nc1N
inactive: [1] -15.5% | [2] | [3] | [4] | [5] | [6]

CN(C)C(=O)CNC(=O)Cc1ccccc1
inactive: [1] 16.6% | [2] | [3] | [4] | [5] | [6]

C[C@@H]1CC[C@@]2(OC1)O[C@H]1C[C@H]3[C@@H]4CC[C@H]5C[C@@H](O)CC[C@]5(C)[C@H]4CC(=O)[C@]3(C)[C@H]1[C@@H]2C
inactive: [1] 21.9% | [2] | [3] | [4] | [5] | [6]

Oc1cc(O)c2c(c1)O[C@H](c1ccc(O)c(O)c1)[C@H](O)C2
inactive: [1] 34.8% | [2] | [3] | [4] | [5] | [6]

CCOC(=O)OC(C)OC1=C(C(=O)Nc2ccccn2)N(C)S(=O)(=O)c2ccccc21 (stereo not given)
inactive: [1] 12.4% | [2] | [3] | [4] | [5] | [6]

CC(C)(Oc1ccc(CCNC(=O)c2ccc(Cl)cc2)cc1)C(=O)O
inactive: [1] -16.5% | [2] | [3] | [4] | [5] | [6]

O=C(OCC(COC(=O)c1cccnc1)(COC(=O)c1cccnc1)COC(=O)c1cccnc1)c1cccnc1
inactive: [1] -29.2% | [2] | [3] | [4] | [5] | [6]

CC(=O)O[C@H]1CC[C@@]2(C)C(=CC[C@@H]3[C@@H]2CC[C@]2(C)C(C(C)=O)=CC[C@@H]32)C1
inactive: [1] -13.1% | [2] | [3] | [4] | [5] | [6]

O=C1OC(c2ccc(O)cc2)(c2ccc(O)cc2)c2ccccc21
inactive: [1] -10.1% | [2] | [3] | [4] | [5] | [6]

CCN(CC)C(=O)N1CCN(C)CC1
inactive: [1] -16.8% | [2] | [3] | [4] | [5] | [6]

O=C(O)CCNC(=O)c1ccccc1
inactive: [1] -15.3% | [2] | [3] | [4] | [5] | [6]

Cc1cc(C(C)(C)C)c(O)c(C(C)(C)C)c1
inactive: [1] -23% | [2] | [3] | [4] | [5] | [6]

O=C(Oc1cccc2cccnc12)c1ccccc1
inactive: [1] -27.7% | [2] | [3] | [4] | [5] | [6]

CCOCCOC(=O)/C=C/c1ccc(OC)cc1
inactive: [1] 19.6% | [2] | [3] | [4] | [5] | [6]

CCOC(=O)c1ccc(C#Cc2ccc3c(c2)C(C)(C)CCS3)nc1
inactive: [1] 24% | [2] | [3] | [4] | [5] | [6]

N#Cc1cc(NC(=O)C(=O)O)c(Cl)c(NC(=O)C(=O)O)c1
inactive: [1] 18.8% | [2] | [3] | [4] | [5] | [6]

CC(=O)OCC(=O)[C@@]1(O)CCC2C3CCC4=CC(=O)CC[C@]4(C)C3[C@@H](O)C[C@@]21C (stereo not given in full)
inactive: [1] -12.5% | [2] | [3] | [4] | [5] | [6]
